# High-throughput results as filed in PubChem BioAssay.
# Rows were chosen to be rich in hits. Some 11% of all compounds tested hit in one or more screens of this group.
# JMJD2A Tudor: qHTS Assay for Inhibitors of JMJD2A-Tudor Domain. Lysine-specific demethylase 4A (Homo sapiens), O75164. AlphaScreen JMJD2A-Tudor / H3K4me3 peptide binding. Potency, µM (series often up to 114 µM), most hits filed as inhibitors. 390,000 tested, 4.4% active; further: nearly all actives have a fitted effect of over 50% in size
# BAZ2B block: qHTS Assay for Inhibitors of BAZ2B. Bromodomain adjacent to zinc finger domain protein 2B (Homo sapiens), Q9UIF8. AlphaScreen BAZ2B-H3K14Ac peptide displacement. Potency, µM (doses to about 114 µM), actives largely listed as inhibitors. 360,000 tested, 4.4% active. AID 504333, 2011; further: nearly all actives have a fitted effect of over 60% in size
#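 Complex of BAZ2B and biotin-H3K14Ac (50 nM apiece) forms over 30 min at RT, then faces library compounds up to 110 uM for another 30 min; AlphaScreen beads added, 20 min dark incubation, luminescence read.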
# G9a block: qHTS Assay for Inhibitors of Histone Lysine Methyltransferase G9a; 350,000 tested, 8.8% active; Potency, µM (series often up to 102 µM), hits mostly inhibitors; G9a H3K9 monomethylation, AlphaScreen, 2 h; Histone-lysine N-methyltransferase EHMT2 (Homo sapiens), Q96KQ7; further: nearly all actives have a fitted effect of over 75% in size
# Target sequence (Q96KQ7 913-1193 limits assumed): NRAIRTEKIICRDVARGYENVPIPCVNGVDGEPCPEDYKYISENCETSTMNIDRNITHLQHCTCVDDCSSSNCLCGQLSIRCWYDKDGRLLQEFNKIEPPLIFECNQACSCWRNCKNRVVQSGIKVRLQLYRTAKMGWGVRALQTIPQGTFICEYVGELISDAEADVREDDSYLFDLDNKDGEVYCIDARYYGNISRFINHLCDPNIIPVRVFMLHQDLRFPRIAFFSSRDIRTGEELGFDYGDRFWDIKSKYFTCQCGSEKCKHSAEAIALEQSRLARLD
#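 Methyltransferase reactions run at room temperature for 2 h (20 nM enzyme, 500 nM biotin-H3K9 peptide, 20 uM SAM) after a 15 min compound preincubation; product detected by AlphaScreen beads and anti-H3K9me1 antibody.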
# PLK1 PBD block: qHTS for Inhibitors of PLK1-PDB (polo-like kinase 1 - polo-box domain): Primary Screen. Plk1 PBD binding of FITC phosphopeptide, fluorescence polarization. Potency, µM, most hits filed as inhibitors. 360,000 tested, 2.8% active. AID 720504, 2013; further: series mostly up to about 57 µM; nearly all actives have a fitted effect of over 65% in size
# HP1b chromo inh: HTS for Inhibitors of HP1-beta Chromodomain Interactions with Methylated Histone Tails. Chromobox protein homolog 1 (Homo sapiens), P83916. AlphaScreen HP1-beta / biotin-H3K9me3 peptide binding. Potency, µM (top dose mostly 114 µM), usual class: inhibitors. 390,000 tested, 0.56% active; further: nearly all actives have a fitted effect of over 70% in size
# Target sequence (P83916 whole entry, looked up): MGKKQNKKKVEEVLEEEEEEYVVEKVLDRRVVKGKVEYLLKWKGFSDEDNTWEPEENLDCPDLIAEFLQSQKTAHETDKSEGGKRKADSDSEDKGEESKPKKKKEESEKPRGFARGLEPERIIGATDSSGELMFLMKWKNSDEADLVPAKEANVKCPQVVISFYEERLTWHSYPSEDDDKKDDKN
#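 Compound inhibition of the preformed complex between 50 nM HP1-beta and 50 nM biotinylated H3K9me3 peptide was read by AlphaScreen. Buffer was PBS pH 7.4 with 0.01% Tween-20. Incubations ran 30 min at room temperature, with 10 ug/mL donor/acceptor beads.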
# VDR inh: Inhibitors of the vitamin D receptor (VDR): qHTS; Vitamin D3 receptor (Homo sapiens), P11473; VDR-SRC2-3 peptide fluorescence polarization, 2 h; Potency, µM, actives largely listed as inhibitors; 400,000 tested, 0.93% active; AID 504847, 2011
#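 Inhibition of the VDR/SRC2-3 peptide interaction is quantified by fluorescence polarization. Compounds (23 nl, pintool) incubate with the reagents for 2 hours at ambient room temperature.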
# Numbers stand for hits; 0 = inactive; ? = inconclusive; - = no result shown; [ ] = remark or other dose. The call rests on the fitted dose curve; in most records, active means well fitted curve in the direction sought with a large enough effect; inconclusive means small, poorly fitted or top-dose-only effect, or another doubt; inactive means no such curve, though single readings can be large; an effect the other way counts as inactive or inconclusive.
SMILES,JMJD2A Tudor,BAZ2B block,G9a block,PLK1 PBD block,HP1b chromo inh,VDR inh
COC(=O)C1=C(C)N(Cc2ccc(C)cc2)C(=O)/C1=C\c1cc(OC)c(OC)c(OC)c1,11.2µM,39.8µM,25.1µM,0,0,50.1µM
Cc1ccc(NC2CCCN(C(=O)c3ccoc3)C2)cc1C (stereo not drawn),0,?,79µM,0,0,0
O=S(=O)(Nc1nc2c(s1)CCCC2)c1ccc(Br)cc1,0,0,?,0,0,0
S=c1[nH]nc(-c2ccccn2)n1/N=C/c1cccc2ccccc12,5.62µM,28.2µM,0.398µM,26.7µM,?,0
Cc1ccccc1S(=O)(=O)Cc1ccc(C(=O)NCc2ccco2)o1,16µM,0,0,24µM,0,?
CCOC(=O)c1ccc(N2C(=O)c3n[nH]c(-c4cccs4)c3C2c2cccc(OC)c2)cc1 (stereo not drawn),?,-,0,-,0,0
Cc1ccc(N(CCC(=O)O)S(=O)(=O)c2ccc(C)cc2)cc1,0,0,0,0,0,0
CCc1ncnc2cc(OC)c(OC)cc12,-,-,0[12.7 µM],-,-,0
OCC[C@@H]1C[C@H](O)[C@@H](O)[C@@]2(OCCCc3ccccc32)O1,0,0,0,0,0,0
COc1cccc(CN2CCN(C(=O)c3cccc4ccccc34)CC2)c1,28µM,0,-,0,?,0
Cc1cccc(N2CCN(C(=O)Cn3nc(C)c4sc5ccccc5c4c3=O)CC2)c1C,0,0,?,-,0,0
CN(CC(=O)Nc1ccccc1Cl)CC(=O)Nc1cccc2ccccc12,0,-,-,0,0,0
ONC(=Nc1cccc(C(F)(F)F)c1)c1cccnc1,0,0,0,0,0,0
COc1ccc(N2CCN(C(C)C(=O)N3CC(C)OC(C)C3)CC2)cc1 (stereo not drawn),0.89µM,56µM,45µM,0,?,0
O=C(/C=C/c1cccc(Cl)c1)OCc1cn2cc(Cl)ccc2n1,0,0,0,0,0,0
O=C(Nc1ccc(F)cc1)c1nc[nH]c1C(=O)O,10µM,4.47µM,0[2.33 µM],0,0,?
Cc1nc2ccccc2n1/C(=N\S(=O)(=O)c1ccccc1)c1ccccc1,0,0,50µM,0,0,?
CCOc1ccc(/C=C/C(=O)Nc2sc3c(c2C(=O)OC)CCCC3)cc1,0,0,0,-,0,0
CC(=O)c1cccc(NS(=O)(=O)c2ccc(N/C=C\C(=O)c3ccc(C)cc3)cc2)c1,0[11.4 µM],0,?,0,0,0
COCC(=O)Nc1nc2n(n1)C(c1ccccc1)CC(c1ccc(OC)cc1)N2 (stereo not drawn),56.2µM,?,?,0,0,0
O=C1c2cccnc2C(O)N1Cc1ccco1 (stereo not drawn),0,0,0,0,0,0
COc1ccc(CCC(=O)N2CCCC(Nc3ccc(OC)cc3)C2)cc1 (stereo not drawn),0,?,39.8µM,0,0,0
Oc1cccnc1CN1CCCCC1,0,-,-,0,0,0
CC(Oc1ccccc1)C(=O)OCC(=O)N1CC(=O)Nc2ccccc21 (stereo not drawn),0,0,0,0,0,0
COc1cc(C2C(C(=O)c3ccc(C)o3)=C(O)C(=O)N2CCN2CCOCC2)ccc1OCCC(C)C (stereo not drawn),?,0,31.6µM,0,0,0
SMILES,JMJD2A Tudor,BAZ2B block,G9a block,PLK1 PBD block,HP1b chromo inh,VDR inh
COC(=O)c1ccccc1NC(=O)CCS(=O)(=O)c1ccc(Br)s1,0,0,0,0,0,0
Cc1cc([N+](=O)[O-])ccc1N,0,0,0,0,0,0
CCCn1c(=S)[nH]c2cc(Cl)ccc21,0[11.4 µM],0,?,15µM,0,?
O=C(COc1ncnc2ccccc12)N1CCN(S(=O)(=O)c2ccccc2)CC1,0,0,0[12.7 µM],0,0,0
NS(=O)(=O)c1cccc(NC(=O)c2cc(-c3cccs3)nc3ccccc23)c1,0,0,44.7µM,0,0,0
CC1CCN(c2ccc(-c3cccc(NS(=O)(=O)c4ccc(F)cc4F)c3)nn2)CC1,0,0,0,-,0,0
CCn1c(NCc2ccccn2)nc2ccccc21,0,56µM,8.9µM,0,0,0
Cc1cc(N)ccc1N1CCCC1,20µM,45µM,?,?,50µM,71µM
CN(C)C(=O)c1ccc(-c2nccc(N(C)Cc3ccco3)n2)cc1,-,-,0[0.501 µM],-,-,?
COc1ccc(NC(=O)CSc2nnc(C)c3ccccc23)cc1,0,0,50µM,0,0,0
COc1cc(OC)c(NC(=O)c2c3c(nc4ccccc24)C(=O)N(C2CCCCC2)C3)cc1Cl,0,0,0,-,0,0
O=C(COC(=O)C12CC3CC(CC(Br)(C3)C1)C2)Nc1cccnc1Cl,0,0,0,0,0,0
CC(C)C(NC(=O)c1ccco1)C(=O)NC1CCCCCC1 (stereo not drawn),0,0,79µM,0,0,0
CCCN(c1ccc(C(C)C)cc1)S(=O)(=O)c1ccc2c(c1)n(C)c(=O)c(=O)n2C,0,-,0,-,0,0
O=C(N/N=C/c1cccc([N+](=O)[O-])c1)C1COc2ccccc2O1 (stereo not drawn),0[11.4 µM],0,0,0,0,0
Cc1cccc(CN2CCN(C(c3ccccc3)c3ccc(Cl)cc3)CC2)c1 (stereo not drawn),79µM,50µM,?,?,0,?
COc1ccc(NC(=O)C2CCCN(c3nn4c(=O)cc(C)nc4s3)C2)c(OC)c1 (stereo not drawn),0,?,0,0,0,0
OCCN1CCN(C(=S)c2ccc(Br)cc2)CC1,0,0,22.4µM,6.7µM,0,0
CCCCN(CC)Cc1c(O)ccc2c(-c3ccccc3)cc(=O)oc12,0[11.4 µM],0,?,27µM,0,0
COc1ccc(/C=C2\Sc3ccc(C(=O)N4CCN(Cc5ccccc5)CC4)cc3N(C)C2=O)cc1OC,?,?,70.8µM,0,0,0
O=C(c1cccc(F)c1)N1CCC[C@@]2(CCN(c3cccc(-c4ccccc4)c3)C2)C1,-,-,0[12.7 µM],-,-,45µM
O=C(CCn1c(=O)oc2ccccc21)n1c(=O)oc2ccccc21,0,0,79µM,0,0,0
CCN1C(=O)/C(=C\c2cccs2)C(C(=O)OC)=C1C,56µM,50µM,45µM,0,?,0
